Results on 93 compounds are retold here after PubChem BioAssay AID624304 (Sanford-Burnham Center for Chemical Genomics, 2012).

Screen size: about 360,000 compounds; about 1,800 (0.5%) were called active.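 Rule for the calls: active = interference check ratio from 0.5 to 1.5 plus GFP to RFP signal ratio inhibition reaching or exceeding a fixed threshold (cut at about 30% in these data, passing the limit was not always enough); inactive = the rest.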 The sample as a whole holds a higher share of actives than the screen did.

This assay is described as follows: suppressors of acrylamide-induced Pgst-4::GFP reporter in worms, primary screen, SKN-1 inhibitor project, whole organism, uHTS, GFP/RFP fluorescence ratio, strain VP596 (AID 624304). Conditions: C. elegans VP596 Pgst-4::GFP/RFP ratio, 24 h, at 21.8 µM, stronger effect = higher value.
In general, inhibition refers to the drop in the measured response relative to a control, in per cent. As to `COC[C@@H]1NS(=O)(=O)c2ccc(Br)cc2O[C@H]1c1ccccc1`, the inhibition was 14.6% (inactive). The figure for `CCCNC(=O)C1(C)CCN(C(=O)c2ccccc2OC(F)(F)F)C1` (stereo not drawn) is -0.325% (inactive). The figure for `CCCCC(CC)C(=O)Nc1ccc(Cl)cn1` (stereo not drawn) is -11.4% (inactive). Then `CCOC(=O)c1cc(C)nc(S(C)(=O)=O)c1C#N`, with 13.5% (inactive); and `CCN(CC)S(=O)(=O)c1ccc(N(C)Cc2ccc(C(F)(F)F)cc2)nc1`, with 3.82% (inactive). Take `COCCN(C(=O)COC(=O)Cc1cccc(OC)c1)c1c(N)n(Cc2ccccc2)c(=O)[nH]c1=O`: the inhibition was 5.12% (inactive). As for `Cc1cccc2cc(C#N)c(N3CCCC3)nc12`, the inhibition is 32.6% (active). For `Cc1ccc2c(=O)oc(N(C)C)nc2c1`, the inhibition was 8.34% (inactive). Regarding `Cc1cc(C)cc(NC(=O)C2CCCN(S(=O)(=O)c3ccc4[nH]c(=O)ccc4c3)C2)c1` (stereo not drawn), the inhibition was 11.9% (inactive). The figure for `Cn1c(=O)c2c(ncn2CC(COCc2ccccc2Cl)OCc2ccccc2Cl)n(C)c1=O` (stereo not drawn) is -6.9% (inactive); for `CC(C)C[C@@H](COc1ccccc1)N1CCN(CC(C)C)CCC1=O` it is 12.3% (inactive). The figure for `COc1cccc(NC(=O)C2CCCN(c3ncnc4c3nc3n4CCCCC3)C2)c1` (stereo not drawn) is 35.4% (active). With `O=C(CSc1c2c(nc3ccc(Cl)cc13)CCCC2)NCc1ccco1`, the inhibition is 82.7% (active). Turning to `O=C1CC2(CCN(C(=O)COc3ccc(F)cc3)CC2)Oc2ccccc21`, the inhibition was -3.05% (inactive). The figure for `CCOc1ccc(CNC(=O)C2CC(=O)N(C3CCCC3)C2)cc1OC` (stereo not drawn) is 8.98% (inactive); for `CCCCS(=O)c1snnc1C` (stereo not drawn) it is 0.19% (inactive). Then `CCCCOc1ccc(-c2nnc(-c3ccco3)o2)cc1`, with 64.9% (active); and `O=C(NCc1ccco1)C1(c2ccc(Cl)cc2)CCCC1`, with -1.05% (inactive). Then `CCC(C)NC(=O)c1cc(Cl)ccc1OC` (stereo not drawn), with 3.09% (inactive); and `COCCNC(=O)c1ccc(N2CCC3(CC2)OCCO3)c([N+](=O)[O-])c1`, with -6.38% (inactive). With `CC(=O)NC1CC2CCCC(C1)N2CC(=O)Nc1ccccc1` (stereo not drawn), the inhibition was -18.6% (inactive).

Consider `Cn1c(-c2ccco2)nc2cc3ccccc3cc21`, for which the inhibition was 41.7% (active). In the case of `CCOC(=O)[C@]12CCCC=C1N(CCC1=CCCCC1)C(=O)[C@H](CC(=O)N1CCOCC1)C2`, the inhibition is 6.43% (inactive). For `O=C(/C=C/c1ccco1)Nc1ccc(Oc2ccccc2)cc1`, the inhibition is 48.8% (active). The figure for `C/C(N)=C(/C#N)C(=O)COC(=O)c1cc(-c2ccc(C)cc2)nc2ccccc12` is -3.83% (inactive); for `Fc1c(F)c(C(F)(F)F)c(F)c(F)c1N1CCN(c2ccc3nnc(C(F)(F)F)n3n2)CC1` it is -6.81% (inactive). The figure for `COC(=O)c1ccc(N(CC(=O)NC2CCCC2)C(=O)CNC(=O)c2ccco2)cc1` is 13.4% (inactive); for `Cn1c(CC(=O)Nc2ccc(F)cc2)nnc1SCC(=O)NC1CCCCC1` it is 7.79% (inactive); for `COc1ccc(-c2nc(CS(=O)CC(=O)NCc3cccnc3)c(C)o2)cc1OC` (stereo not drawn) it is 0.495% (inactive). Then `COc1ccccc1-c1nnc(-c2ccc(F)cc2)o1`, with 45% (active). Turning to `CCCCN1CC(C)(C)[C@H](CC(=O)Nc2ccc(Br)cc2)C1=O`, the inhibition is 13% (inactive).

In the case of `Cc1nc2ncnn2c(C)c1CCC(=O)N1CCN(C(=O)c2ccco2)CC1`, the inhibition was -8.68% (inactive). The figure for `CCCCOC(=O)Nc1sc2nc(C)cc(C)c2c1-n1cccc1` is -12.8% (inactive). The figure for `CCOC(=O)C1=C(C)Nc2sc(C(=O)c3ccc(Br)cc3)c(N)c2C1c1ccc(C(=O)OC)cc1` (stereo not drawn) is 37.2% (active). `COc1ccc(CC(NC(C)=O)C(=O)NC2CCN(C(=O)Nc3ccc(C#N)cc3)CC2)cc1OC` (stereo not drawn): the inhibition was 11.3% (inactive). Then `CC(CCc1ccccc1)NC(=O)COC(=O)c1ccc(F)cc1` (stereo not drawn), with 3.96% (inactive); and `CCOc1ccccc1NC(=O)c1cc(S(=O)(=O)N2CCC3(CC2)OCCO3)ccc1F`, with 3.17% (inactive).

For the compound `O=C(CSc1nnc(-c2ccco2)o1)NCC(=O)c1ccccc1`, the inhibition was -0.628% (inactive). The figure for `CC/C(=C\c1ccc(Cl)cc1)c1ccncc1` is 57.3% (active); for `Cc1c(C(=O)NCC(c2ccco2)N2CCCC2)oc2ccc(Cl)cc12` (stereo not drawn) it is 3.49% (inactive); for `CCCn1c(N)c(C(=O)CSc2nnc3n2CCCCC3)c(=O)[nH]c1=O` it is 9.24% (inactive). On to `O=C(NC1CCCC1)C1CC(=O)N(c2ccc(F)cc2)C1` (stereo not drawn), for which the inhibition is 0.701% (inactive). Then `CCCCOc1ccc(N(CC(=O)NC(C)C)C(=O)CCC(=O)Nc2ccccn2)cc1`, with -1.05% (inactive); and `CC1CN(S(=O)(=O)c2ccc(C(=O)NN3CCN(C)CC3)cc2)CC(C)O1` (stereo not drawn), with -5.41% (inactive). The figure for `CCC(Oc1ccccc1)C(=O)OCC(=O)Nc1c(C)nn(-c2ccccc2)c1C` (stereo not drawn) is 15.9% (inactive); for `COC(=O)CCCC1=CC2=C(c3ccccc3)C(=O)C(C)(OC(=O)C3CCCC3)C(=O)C2=CN1c1ccc(OC)cc1` (stereo not drawn) it is -4% (inactive); for `N#CC1(Nc2ccc3c4c(cccc24)CC3)CCCCC1` it is 8.67% (inactive). Then `Cc1cc(N)n(-c2ccc(S(=O)(=O)N3CCCC3)cc2[N+](=O)[O-])n1`, with -11.2% (inactive); and `CCCC1OC23CCCCC2C(C#N)(C#N)C1(C#N)C(=N)O3` (stereo not drawn), with 39.2% (active).

As for `CCCNC(=O)C1CC(=O)N(c2ccc(OCc3ccccc3)cc2)C1` (stereo not drawn), the inhibition was 5.65% (inactive).

`Cn1c(SCC(=O)Nc2ccc(Br)cc2F)nnc1-c1ccco1`: the inhibition is 6.52% (inactive). Then `COc1ccc(NC(=O)C2Cc3c(-c4cccc(NC(C)=O)c4)ccnc3O2)cc1OC` (stereo not drawn), with 7.14% (inactive); and `COc1cccc(NC(=O)C(Sc2nnnn2C)c2ccccc2)c1` (stereo not drawn), with 17.4% (inactive); and `COc1cccc(NC(=O)CC(c2ccc(OC(C)C)cc2)c2ccccc2OC)c1` (stereo not drawn), with -0.0853% (inactive). For the compound `NC1=CC(=O)C(=O)c2cccnc21`, the inhibition is 18.3% (inactive). The figure for `O=C(CCc1ccc(S(=O)(=O)NC2CCCCC2)cc1)NCc1ccccc1` is 3.92% (inactive); for `COc1cccc(NC(=O)CSc2nnc(C3CCCCC3)n2N)c1` it is -8.2% (inactive); for `COc1ccc(-c2nc(CS(=O)CC(=O)NCc3ccccn3)c(C)o2)cc1` (stereo not drawn) it is 37.6% (active).

As for `Cc1ccc(C(NC(=O)C2CCN(CCOc3ccc(Cl)cc3Cl)CC2)c2ccccn2)cc1` (stereo not drawn), the inhibition was -6.91% (inactive). Then `Fc1ccc(N2N=C(c3cccs3)CC2c2ccco2)c(F)c1` (stereo not drawn), with 12.6% (inactive); and `CCOc1cc(CO)ccc1OCC(=O)N1CCCCC1`, with 7.04% (inactive); and `COc1cc2ccccc2cc1C(=O)Nc1ccncc1`, with 36.2% (active). For `COc1ccc(N2CCN(C(=O)C3CCN(S(=O)(=O)c4ccc(C)cc4)CC3)CC2)cc1`, the inhibition is 5.77% (inactive).

As for `C[C@H]1NS(=O)(=O)c2cc(Cl)ccc2O[C@@H]1c1ccccc1`, the inhibition was 12.8% (inactive). Take `CC(=O)c1ccc(N2CCN(C(=O)CCNC(=O)Cn3ccc4ccccc4c3=O)CC2)cc1`: the inhibition is -6.32% (inactive). Then `O=C(Nc1nn(Cc2ccccc2F)cc1Br)c1cccs1`, with 6.46% (inactive); and `CCn1c(=O)n(CC)c2cc(N3CCCC3)c(NC(=O)c3ccccc3Br)cc21`, with -26.6% (inactive); and `FC(F)(F)c1ccnc(Oc2ccc(C3=NCCS3)cc2)c1`, with 44.7% (active). Then `COCCn1c(SCc2nc3cc(OC)c(OC)cc3c(=O)[nH]2)nnc1-c1ccncc1`, with 13.8% (inactive); and `CCOc1ccc(OCC)c(NC(=O)CN(C)S(=O)(=O)c2cccc3nsnc23)c1`, with 27.2% (inactive); and `CCCCN1C[C@H](c2ccc(Br)cc2)[C@@H](CC(=O)Nc2ccc(Br)cc2)C1=O`, with 46.8% (active). The figure for `CCS(=O)(=O)c1ccc(-c2cccc(NC(=O)c3ccc(Br)o3)c2)nn1` is 19.3% (inactive); for `N=c1c2c(-c3ccccc3)c(-c3ccccc3)n(Cc3ccccc3)c2ncn1CCCO` it is 36.6% (active). As for `Cc1cc(C(C)(C)C)oc1C(=O)N(CC(=O)NC1CCCC1)Cc1ccc(Cl)cc1`, the inhibition is 6.57% (inactive). With `CCN(CC)S(=O)(=O)c1ccc(N(C)Cc2cccc(OC)c2OC)nc1`, the inhibition is 13.3% (inactive). With `Cc1nc2nc(CSc3nc4ccccc4s3)cc(=O)n2[nH]1`, the inhibition was 31.9% (active). Then `CCOc1cc2[nH]c(=S)n(CCCN3CCCC3=O)c(=O)c2cc1OCC`, with -28.4% (inactive); and `COc1cccc(-c2cc3nc(NCc4ccccc4OC)n(C)c(=O)c3s2)c1`, with -2.32% (inactive). Then `CCS(=O)(=O)c1ccc2oc(SCC(=O)N3c4ccccc4CC3C)nc2c1` (stereo not drawn), with -0.339% (inactive); and `COc1ccc(C(C#N)(CC(=O)O)c2cnccn2)cc1OC` (stereo not drawn), with 7.82% (inactive); and `COc1ccc(-c2cc(C(=O)n3cnc4ccccc43)c3ccccc3n2)cc1`, with 38.1% (active). The figure for `Cc1nccn1-c1ccc(NC(=O)[C@H]2O[C@@H](n3ccc(=O)[nH]c3=O)[C@H](O)[C@@H]2O)cc1` is 1.64% (inactive); for `Cc1c(Cl)c([N+](=O)[O-])nn1CC(=O)NCCCN1CCOCC1` it is 28.4% (inactive). For the compound `C=CCSc1nsc(NC(=O)Nc2cccc(C(C)=O)c2)n1`, the inhibition is 2.8% (inactive). The figure for `Cc1onc(-c2ccccc2Cl)c1C(=O)N(Cc1ccc(N(C)C)cc1)C(C)C` is -21.5% (inactive). The figure for `O=C(CCS(=O)(=O)c1cccc2nsnc12)N1CCN(c2ccccc2F)CC1` is 47.3% (active); for `CCOc1ccc(NC(=O)N(CCC(C)C)C(C)c2ccco2)cc1` (stereo not drawn) it is -11.7% (inactive); for `CCn1cnc2scc(-c3ccc(C)c(C)c3)c2c1=O` it is 9.07% (inactive). For `CCc1nc2c(OCC(=O)C(C)(C)C)cccn2c1N(C)C(=O)c1ccccc1F`, the inhibition was 15.8% (inactive). With `COc1ccc(-n2nc(C(=O)Nc3cc(OC)c(OC)c(OC)c3)c3ccccc3c2=O)c(OC)c1`, the inhibition was 6.93% (inactive). Then `Cc1ccc(OCCNC(=O)CNC(=O)c2ccc(C)c(C)c2)cc1`, with 5.58% (inactive); and `O=C1/C(=C/c2cccs2)CCc2ccccc21`, with 41.9% (active). Take `CCOc1ccc(C(CC(=O)O)NC(=O)COc2ccccc2)cc1` (stereo not drawn): the inhibition was 0.0857% (inactive).
